We go through 37 compounds from the supplement of paper PMC10498489.

About 330 (14%) of roughly 2,300 compounds showed activity. The list is a sample of the results. Unmarked numbers belong to inactive results.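 How the source made its calls: active = median modified Z-score above 1.96; inactive = 1.96 or below.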

The subject of this assay is HepG2 Srxn1-GFP reporter cells (+30 nM CDDO-Me). In words: Srxn1-GFP intensity median modified Z-score relative to plate median; higher = stronger NRF2 / oxidative stress reporter activation, active = hit call of the paper. The following applies: 10 µM; exposure time: 24h. In a few lines: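 In 96-well plates holding 20,000 HepG2 Srxn1-GFP BAC reporter cells per well, compound at 10 μM and an NRF2 activator at 30 nM were added together for 24 h, with DMSO at ≤0.1%, across three replicate plates. After fixation in formaldehyde and Hoechst staining, confocal images were analysed cell by cell for cytoplasmic GFP, and images containing under 100 cells were excluded. Values are replicate medians of the per-plate modified Z-score of GFP intensity, scaled by 1.4826 × median absolute deviation.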
Consider `O=C1CC[C@@]2(O)[C@H]3Cc4ccc(O)c5c4C2(CCN3CC2CC2)C1O5` (some centres not stated) [euspeclibcmpd560], for which the “Srxn1-GFP intensity median modified Z-score” value was -0.0532.
Turning to `Cc1c[nH]cn1` [euspeclibcmpd2111], the “Srxn1-GFP intensity median modified Z-score” value is -0.158.
With `CC1=CCC[C@@H]2C1(C)CCC(C)[C@@]2(C)CC/C(C)=C/Cn1c[n+](C)c2c(=N)nc[nH]c21` (some centres not stated) [euspeclibcmpd1491], the “Srxn1-GFP intensity median modified Z-score” value was 13.7 (active).
The same measure for `COc1ccc2c(c1O)[C@@]13CCN(C)[C@@H](C2)C1=CC(OC)C(=O)C3` (some centres not stated) [euspeclibcmpd1375]: -0.172; for `CC(C)c1ccc2c(c1O)CCC1c3coc(O)c3CC[C@]21C` (some centres not stated) [euspeclibcmpd2379]: -0.468.
Regarding `Nc1ccc([As](=O)(O)O)cc1` [euspeclibcmpd2461], the “Srxn1-GFP intensity median modified Z-score” value was 11.1 (active).
The figure for `O=C1CC2OCC=C3CN4CC[C@]56c7ccccc7N1C5[C@H]2[C@H]3CC46` (some centres not stated) [euspeclibcmpd327] is -0.00366.
For the compound `COP(=S)(OC)Oc1ccc(SC)c(C)c1` [euspeclibcmpd1025], the “Srxn1-GFP intensity median modified Z-score” value was -0.288.
Take `O=C(CCCN1CCC2(CC1)C(=O)NCN2c1ccccc1)c1ccc(F)cc1` [euspeclibcmpd405]: the “Srxn1-GFP intensity median modified Z-score” value was 10.2 (active).
With `C#C[C@]1(O)CCC2C3CC=C4CC(=O)CCC4C3CC[C@@]21C` (some centres not stated) [euspeclibcmpd2279], the “Srxn1-GFP intensity median modified Z-score” value is 0.0789.
`C#C[C@]1(O)CCC2C3CC=C4CC(=O)CCC4C3CC[C@@]21C` (some centres not stated) [euspeclibcmpd2269]: the “Srxn1-GFP intensity median modified Z-score” value was 1.21.
As to `CCCCOC(=O)c1ccccc1C(=O)OCCCC` [euspeclibcmpd1242], the “Srxn1-GFP intensity median modified Z-score” value was -0.441.
The figure for `CCCCCCCCC(=O)NCc1ccc(O)c(OC)c1` [euspeclibcmpd1268] is -0.241; for `CC1CCC2(OC1)OC1C(O)C3C4CCC5CC(OC6OC(CO)C(OC7OC(CO)C(O)C(OC8OCC(O)C(O)C8O)C7OC7OC(CO)C(O)C(OC8OC(CO)C(O)C(O)C8O)C7O)C(O)C6O)C(O)CC5(C)C4CCC3(C)C1C2C` (configuration not stated) [euspeclibcmpd1933] it is 22.3 (active); for `CC(=O)O[C@H]1C[C@H](O[C@H]2[C@@H](O)C[C@H](O[C@H]3[C@@H](O)C[C@H](O[C@H]4CC[C@@]5(C)C(CCC6C5C[C@@H](O)[C@]5(C)C(c7coc(O)c7)CC[C@]65O)C4)O[C@@H]3C)O[C@@H]2C)O[C@H](C)[C@H]1O[C@@H]1O[C@H](CO)[C@@H](O)[C@H](O)[C@H]1O` (some centres not stated) [euspeclibcmpd420] it is -0.493.
Regarding `C[C@@H]1CC[C@@]2(NC1)O[C@H]1C[C@H]3C4CC=C5C[C@@H](O)CC[C@]5(C)C4CC[C@]3(C)C1[C@@H]2C` (some centres not stated) [euspeclibcmpd1732], the “Srxn1-GFP intensity median modified Z-score” value is 0.173.
The same measure for `C[C@H]1CC[C@]2(NC1)OC1CC3C4CCC5C[C@@H](O[C@@H]6O[C@H](CO)[C@H](O[C@H]7O[C@H](CO)[C@@H](O)[C@H](O[C@@H]8OC[C@@H](O)[C@H](O)[C@H]8O)[C@H]7O[C@@H]7O[C@H](CO)[C@@H](O)[C@H](O)[C@H]7O)[C@H](O)[C@H]6O)CC[C@]5(C)C4CC[C@]3(C)C1[C@@H]2C` (some centres not stated) [euspeclibcmpd480]: 71.3 (active); for `CCNC1(c2cccs2)CCCCC1=O` (configuration not stated) [euspeclibcmpd629]: -0.153; for `O=C1NC(=O)C(=O)C(=O)N1` [euspeclibcmpd1767]: 0.258.
With `NC(=O)C[S@@+]([O-])C(c1ccccc1)c1ccccc1` [euspeclibcmpd2097], the “Srxn1-GFP intensity median modified Z-score” value is 0.795.
For `O=c1[nH]c(=O)n(Cl)c(=O)n1Cl` [euspeclibcmpd2375], the “Srxn1-GFP intensity median modified Z-score” value is 0.319.
`c1cncc(C2CCCCN2)c1` (configuration not stated) [euspeclibcmpd1406]: the “Srxn1-GFP intensity median modified Z-score” value is 0.116.
For the compound `COc1ccc2c(c1)[C@]13CCCC[C@@H]1[C@H](C2)N(C)CC3` [euspeclibcmpd87], the “Srxn1-GFP intensity median modified Z-score” value was 0.145.
Consider `COC(=O)C1CC(OC(C)=O)C(=O)C2C1(C)CCC1C(=O)OC(c3ccoc3)CC12C` (configuration not stated) [euspeclibcmpd1949], for which the “Srxn1-GFP intensity median modified Z-score” value is -0.455.
As to `CC1(C)C(=O)C=C[C@@]2(C)C1C[C@@H](O)[C@]1(C)C2CC[C@@]2(C)[C@H](c3ccoc3)OC(=O)C3O[C@]321` (some centres not stated) [euspeclibcmpd1629], the “Srxn1-GFP intensity median modified Z-score” value was 32.4 (active).
As to `CC1(C)C(=O)C2O[C@@H]2[C@@]2(C)C1C[C@@H](O)[C@]1(C)C2CC[C@@]2(C)[C@H](c3ccoc3)OC(=O)C3OC321` (some centres not stated) [euspeclibcmpd1634], the “Srxn1-GFP intensity median modified Z-score” value was 0.977.
The figure for `CC1(C)C2CC(=O)[C@]3(C)C(CC[C@@]4(C)[C@H](c5ccoc5)OC(=O)C5OC543)[C@@]2(C)[C@@H](O)C[C@H]1O` (some centres not stated) [euspeclibcmpd1573] is -0.392.
The figure for `CC(=O)OC1CC(OC(C)=O)C2(C)C(CC(OC(C)=O)C3(C)C2CCC2(C)C(c4ccoc4)C(=O)C4OC423)C1(C)C` (configuration not stated) [euspeclibcmpd1943] is 1.55; for `CC(=O)O[C@@H]1CC2C(C)(C)C(=O)C=C[C@]2(C)C2CC[C@]3(C)C(=CC(=O)O[C@H]3c3ccoc3)[C@@]21C` (some centres not stated) [euspeclibcmpd1551] it is 38.8 (active).
On to `CC(CC(C(N)=O)(c1ccccc1)c1ccccc1)N(C)C` (configuration not stated) [euspeclibcmpd819], for which the “Srxn1-GFP intensity median modified Z-score” value was -0.42.
The figure for `C[N+]12CC[C@@]34c5ccccc5N5C(=O)CC6OCC=C(C1)[C@H](CC32)[C@@H]6C54` (some centres not stated) [euspeclibcmpd1705] is -0.091; for `COc1cc2c(cc1O)CCNC2C` (configuration not stated) [euspeclibcmpd1467] it is -0.387.
As for `CCOP(=S)(OCC)Oc1ccc2c(C)c(Cl)c(=O)oc2c1` [euspeclibcmpd1023], the “Srxn1-GFP intensity median modified Z-score” value is 1.02.
The figure for `C[C@H]1O[C@H](O[C@H]2[C@H](O)[C@@H](O)[C@@H](O)[C@H](O)[C@@H]2O)[C@@H](N)C[C@@H]1N=C(N)C(=O)O` [euspeclibcmpd1430] is -0.17; for `NCCc1cc(O)c(O)cc1O` [euspeclibcmpd220] it is -0.288.
The figure for `CC[C@H]1C[N@]2CCC1C[C@@H]2[C@@H](O)c1ccnc2ccc(OC)cc12` [euspeclibcmpd2090] is 0.772; for `C[C@]12CCC3[C@@H](CC[C@@]45OC4C(=O)C(C#N)C[C@]35C)[C@H]1CC[C@@H]2O` (some centres not stated) [euspeclibcmpd687] it is -0.339.
